Reference: PubChem BioAssay (NCI)
The panel holds about 83,000 compounds, 20% with a hit somewhere; the sample as a whole holds those more often.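 Note: values are percent growth. 100 is the growth of untreated cells, values between 100 and 0 indicate rising inhibition; between -100 and 0 indicates cell death.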 Unmarked numbers belong to inactive results. Active and inactive are the calls of the source.

These compounds were tested on CAKI-1 renal (assay: NCI-60 one-dose screen, 48 h (100 = growth as untreated, 0 = no growth, -100 = all killed)). Settings: 10 µM.
Method: Growth inhibition of the CAKI-1 human tumor cell line is measured as a screen for anti-cancer activity. Cells are grown in 96 well plates and exposed to the test compound for 48 hours. Compounds are tested at a single concentration, which is 10^-5 M for most compounds. The reported endpoint is percent growth (GI% or GIPRCNT), where numbers from 0 - 100% represent growth inhibition, and numbers from -100% - 0 represent cell death. For example, a value of 40 represents 60% growth inhibition. A value of 0 means no net growth occurred over the course of the experiment. A value of -40 indicates 40% of cells at the beginning of the experiment died by the end of the experiment. A value of -100 means all cells are dead at the end of the experiment.
NCI-60 Human Tumor Cell Lines Screen was performed using the standard one-dose NCI protocol, which is described in more detail at https://dtp.cancer.gov/discovery_development/nci-60/default.htm.
Compounds with GIPRCNT values below 10 were considered active. Activity score was based on GIPRCNT using the following formula: […]
Score is 0 for GIPRCNT values of 100 or above, 50 for GIPRCNT values of 0, and 100 for GIPRCNT values of -100.

Structure (SMILES) | growth
O=C(/C=C/c1ccco1)c1nc2ccccc2n1Cc1ccc(F)cc1 | 57.6%
C[C@H]1[C@H](OC(=O)CCC(=O)N(CCCc2cn(-c3ccc(CN4CCOCC4)cc3)nn2)CCNc2ccnc3cc(Cl)ccc23)O[C@@H]2OC3(C)CC[C@H]4[C@H](C)CC[C@@H]1[C@@]24OO3 | 21.4%
C=CCN=C([Se])NC(=O)c1ccc2c(c1)OCO2 | 118%
C[C@H]1[C@@H](Oc2ccc(-c3cn(-c4ccnc5cc(Cl)ccc45)nn3)cc2)O[C@@H]2OC3(C)CC[C@H]4[C@H](C)CC[C@@H]1[C@@]24OO3 | 25.6%
O=C(/C=C/c1ccc(Cl)cc1)c1nc2ccccc2n1Cc1ccc(F)cc1 | 41.8%
O=C(/C=C/c1ccc(Cl)cc1)c1nc2ccccc2n1Cc1ccc(Br)cc1 | 57.4%
CCOC(=O)C1=C(Nc2ccccc2)C(=O)OC12C(=O)Nc1ccccc12 (stereo not given) | 82.6%
CC1=C(C=O)C2=C(C)C3(CC3)[C@@](C)(O)C(=O)C2=C1 | 31.7%
C=CC[Se]C(=O)c1ccc(C(=O)[Se]CC=C)s1 | -83.9% (active)
C[C@H]1[C@H](OC(=O)CCC(=O)N(CCCc2cn(-c3ccc(C#N)cc3)nn2)CCNc2ccnc3cc(Cl)ccc23)O[C@@H]2OC3(C)CC[C@H]4[C@H](C)CC[C@@H]1[C@@]24OO3 | 40.8%
COc1cc2cc(C(=O)N3C[C@@H](CCl)c4c3cc(OC(=O)N3CCN(C(=O)CCC(=O)N5CCN(C)CC5)[C@@H]5CSSC[C@@H]53)c3ccccc43)[nH]c2c(OC)c1OC | 13.9%
CCC[Se]C(=O)c1ccc(C(=O)[Se]CCC)s1 | -78.1% (active)
O=C(NC([Se])=NC1CCCCC1)c1ccccc1 | 32.4%
COc1ccc(OC)c(/C=C/C(=O)c2nc3ccccc3n2Cc2ccc(F)cc2)c1 | 32.2%
O=C(NCCCCC(c1ccc(F)cc1)c1ccc(F)cc1)Nc1ccc([N+](=O)[O-])c(C(F)(F)F)c1 | -3.31% (active)
O=C(/C=C/c1ccccc1Cl)c1nc2ccccc2n1Cc1ccc(F)cc1 | -40.5% (active)
CC[C@]12C=CCN3CC[C@@]4(c5ccc(OC)cc5N(C)[C@H]4[C@@](O)(C(=O)OC)[C@@H]1OC(=O)CCCC[P+](c1ccc(OC)cc1)(c1ccc(OC)cc1)c1ccc(OC)cc1)[C@@H]32 | -78.5% (active)
COC(=O)C[C@](O)(CCC(C)C)C(=O)O[C@@H]1C(OC)=C[C@]23CCCN2CCc2cc4c(cc2[C@H]13)OCO4 | -13.1% (active)
COc1cc(OC)c(/C=C/C(=O)c2nc3ccccc3n2Cc2ccc(F)cc2)c(OC)c1 | 56.2%
C#CC[Se]C(=O)c1ccc(C(=O)[Se]CC#C)s1 | 106%

Structure (SMILES) | growth
CC(=C\C(=O)Oc1ccc2c3c1OC1C(O)CCC4(O)C(C2)N(CC2CCC2)CCC314)/C=C1\CCCc2ccccc21 (stereo not given) | 41.7%
COC(=O)C[C@](O)(CCC(C)C)C(=O)O[C@H]1C(OC)=C[C@@]23CCCN2CCc2cc4c(cc2[C@@H]13)OCO4 | -28.4% (active)
O=C(/C=C/c1ccc(Br)cc1)c1nc2ccccc2n1Cc1ccc(Br)cc1 | 16%
Cc1c2oc3c(C)ccc(C(=O)N[C@@H]4C(=O)N[C@H](C(C)C)C(=O)N5CCC[C@H]5C(=O)N(C)CC(=O)N(C)[C@@H](C(C)C)C(=O)OC4C)c3nc-2c(C(=O)N[C@@H]2C(=O)N[C@H](C(C)C)C(=O)N3CC(=O)C[C@H]3C(=O)N(C)CC(=O)N(C)[C@@H](C(C)C)C(=O)OC2C)c(N)c1=O (stereo not given in full) | 8.23% (active)
CC12OOC(C)(OO1)C2CCC(=O)NCCCNc1ccnc2cc(Cl)ccc12 (stereo not given) | -93.3% (active)
O=C(/C=C/c1ccc(F)cc1)c1nc2ccccc2n1Cc1ccc(Br)cc1 | -23% (active)
O=C(/C=C/c1ccccc1)c1nc2ccccc2n1Cc1ccc(F)cc1 | 31.2%
COc1cc(OC)c(S(=O)(=O)N(CCCl)CCCl)cc1C(=O)/C=C/c1cc(OC)c(OC)c(OC)c1 | -5.59% (active)
CCOP(=O)(OCC)C(NC(C)=O)C(=O)SCCN (stereo not given) | 101%
COC(=O)CCn1c(-c2ccc(-n3cc(-c4ccc(O[C@H]5O[C@@H]6OC7(C)CC[C@H]8[C@H](C)CC[C@@H]([C@H]5C)[C@@]68OO7)cc4)nn3)cc2)nc2ccccc21 | 13.7%
COCCOCCOCCOc1ccc(-n2cc(-c3ccc(O[C@H]4O[C@@H]5OC6(C)CC[C@H]7[C@H](C)CC[C@@H]([C@H]4C)[C@@]57OO6)cc3)nn2)cc1 | 25%
COc1ccc2cc([C@H](C)C(=O)[Se]CCC#N)ccc2c1 | -94% (active)
C[C@H]1[C@@H](CC(=O)N[C@@H](Cc2coc3ccccc23)B(O)O)O[C@@H]2OC3(C)CC[C@H]4[C@H](C)CC[C@@H]1[C@@]24OO3 | 25.2%
C#CCCCN(CCNc1ccnc2cc(Cl)ccc12)C(=O)CCC(=O)O[C@@H]1O[C@@H]2OC3(C)CC[C@H]4[C@H](C)CC[C@@H]([C@H]1C)[C@@]24OO3 | 41.4%
C=CC[Se]C(=O)c1cncc(C(=O)[Se]CC=C)c1 | -8.92% (active)
O=C(/C=C/c1ccc(F)cc1)c1nc2ccccc2n1Cc1ccc(F)cc1 | 43.9%
O=C(/C=C/c1ccco1)c1nc2ccccc2n1Cc1ccc(Br)cc1 | 47.5%
CN(C)CCc1cn(C2CCC2)c2cccc(O)c12 | 42.3%
CC1=C2C(=C[C@@](C)(COP(=O)(Oc3ccccc3)Oc3ccccc3)[C@@H]2O)C(=O)[C@@](C)(O)C12CC2 | -19.5% (active)
CC[C@@]12CC(C(=O)OC)=C3Nc4cc5c(cc4[C@@]34CCN(C[C@H]3O[C@H]31)[C@@H]24)[C@@H]1[C@H](O5)[C@@H](O)[C@@]2(CC)CC(C(=O)OC)=C3Nc4cc(OC)ccc4[C@@]34CCN1[C@@H]24 | 12.9%
